Assay results reported in PubChem BioAssay (Tox21).
Records with an inconclusive call do not appear. A call without a number means that no potency is given here. Active and inactive are the calls of the source. Unless noted, calls follow the shape of the dose curve; as a rule, active = well fitted curve in the direction sought with a large enough effect in the repeat runs; inconclusive = weak or mixed curves; inactive = no such curve, though single readings can be large; an effect the other way counts as inactive or inconclusive.

Key:
[1] = A CellTox Green Cytotoxicity Assay to monitor cytotoxicity in HEK293 cells - 8 hour (AID 1224884); also: nearly all actives have a fitted effect of over 35% in size
In short: (§1)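 HEK293 cells, 600/well, were preincubated 5 hours and then exposed to compounds at 37 C for up to 40 hours. A cell-impermeant cyanine dye staining dead-cell DNA was read by fluorescence at 0, 8, 16, 24, 32 and 40 h time points.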

[2] = qHTS RealTime-Glo MT Cell Viability Assay in HepG2 cells - 16 hour (AID 1224885); also: nearly all actives have a fitted effect of over 50% in size; also: potency is read from the fitted curve at half-maximal effect
In short: (§2)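 Real-time, nonlytic viability: 600 HepG2 cells/well mixed with NanoLuc enzyme plus prosubstrate; 5 h settle, compound (DMSO) added by pintool; luminescence monitored over 40 h at 37 C.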

[3] = qHTS RealTime-Glo MT Cell Viability Assay in HEK293 cells - 24 hour (AID 1224886); also: nearly all actives have a fitted effect of over 50% in size; also: potency is read from the fitted curve at half-maximal effect
In short: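 Cells + reagent dispensed (600 cells/well, HEK293) → 5 h at 37 C/5% CO2 → 23 nL compound in DMSO pinned → 40 h at 37 C → luminescence read at 0, 8, 16, 24, 32, 40 h.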

[4] = qHTS RealTime-Glo MT Cell Viability Assay in HEK293 cells - 8 hour (AID 1224887); also: nearly all actives have a fitted effect of over 50% in size; also: potency is read from the fitted curve at half-maximal effect
In short: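 600 cells/well were plated with the nonlytic NanoLuc/prosubstrate reagent, pre-incubated 5 h, then given 23 nL of compound in DMSO. Incubation at 37 C for 40 h, with luminescence from viable-cell-reduced substrate read repeatedly from 0 h.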

[5] = A CellTox Green Cytotoxicity Assay to monitor cytotoxicity in HEK293 cells - 16 hour (AID 1224888); also: nearly all actives have a fitted effect of over 35% in size
In short: as §1

[6] = qHTS RealTime-Glo MT Cell Viability Assay in HepG2 cells - 0 hour (AID 1224889); also: nearly all actives have a fitted effect of over 50% in size
In short: as §2

[7] = A CellTox Green Cytotoxicity Assay to monitor cytotoxicity in HepG2 cells - 8 hour (AID 1224890); also: nearly all actives have a fitted effect of over 45% in size
In short: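 HepG2 cells, 600/well, preincubated 5 h with CellTox Green dye, then exposed to Tox21 compounds in DMSO at 37 C for up to 40 h. Dead-cell DNA fluorescence read at the indicated time point.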

[8] = qHTS assay to identify small molecule antagonists of the estrogen receptor alpha (ER-alpha) signaling pathway using the BG1 cell line in the presence of 0.1 nM 17-beta-estradiol - cell viability counter screen (AID 1259241); also: nearly all actives have a fitted effect of over 40% in size
In short: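 Measures cytotoxicity alongside the ER-alpha antagonist readout: VM7Luc4E2 cells, charcoal-stripped serum, 0.1 nM 17beta-estradiol final, 22 hr compound incubation at 37C, CellTiter-Fluor fluorescence.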

[9] = qHTS assay to identify small molecule antagonists of the androgen receptor (AR) signaling pathway using the MDA cell line in the presence of 0.5 nM R1881 - cell viability counter screen (AID 1259242); also: nearly all actives have a fitted effect of over 45% in size; also: potency is read from the fitted curve at half-maximal effect
In short: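 MDA-kb2 cells (MMTV-luciferase, AR/GR responsive) were treated with compounds plus 0.5 nM R1881 (final) for 16 hr at 37C, 0% CO2. Viability was then read in the same wells as live-cell protease fluorescence (CellTiter-Fluor, 30 min).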

[10] = qHTS assay to identify small molecule phospholipidosis (PLD) inducers (AID 1259344; active = well fitted curve in the direction sought with a large enough effect; an effect the other way counts as inactive or inconclusive)
In short: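 Quantitative HTS in HepG2: compound plus LipidTOX Red dye for 24 h, paraformaldehyde fixation with Hoechst 33342, widefield high-content imaging; amiodarone as positive and DMSO as negative control.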

[11] = qHTS assay to identify small molecule HDAC inhibitors (AID 1259364); also: nearly all actives have a fitted effect of over 45% in size; also: potency is read from the fitted curve at half-maximal effect
In short: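 Wild-type HCT-116 cells, plated overnight at 37 C, exposed to compounds 2 hr at 37 C; luminogenic HDAC-Glo substrate then added 30 min at room temperature. Luminescence reports relative endogenous class I/II HDAC activity.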

[12] = qHTS assay to identify small molecule HDAC inhibitors - cell viability counter screen (AID 1259365)
In short: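 Following a 2hr exposure of overnight-plated wild-type HCT-116 cells to DMSO-delivered compounds, CellTiter-Glo was added and luminescence recorded after 30min at room temperature.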

[13] = qHTS assay to identify small molecule antagonists of the sonic hedgehog signaling (Shh) pathway - cell viability counter screen (AID 1259367); also: nearly all actives have a fitted effect of over 55% in size; also: potency is read from the fitted curve at half-maximal effect
In short: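 Seed 3T3 Gli1-Luc cells at 2,000 per well; incubate 4 hr; add compound in DMSO, then conditioned medium; incubate at 37C with 5% CO2; add CellTiter-Fluor after 23 hr; read fluorescence 1 hr later.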

[14] = qHTS assay to identify small molecule agonists of the sonic hedgehog signaling (Shh) pathway (AID 1259368; calls by dose curve; also: nearly all actives have a fitted effect of over 15% in size; also: potency is read from the fitted curve at half-maximal effect)
In short: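 NIH/3T3-derived 3T3Gli1-Luc cells with stably integrated Gli1-driven firefly luciferase, 2,000 cells/well, compounds added after 4 hr. Incubated 24 hr at 37C, 5% CO2; luminescence read after 30 min with luciferase reagent at room temperature.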

[15] = target: Estrogen receptor beta (Homo sapiens) (UniProt Q92731); experiment: qHTS assay to identify small molecule antagonists of the estrogen receptor beta (ER-beta) signaling pathway (AID 1259378; active = well fitted inhibition curve with a large enough effect in the signal ratio in the repeat runs, not every such curve was filed as active; the % refers to the signal ratio)
Sequence of Estrogen receptor beta (Homo sapiens) (Q92731 whole entry, looked up): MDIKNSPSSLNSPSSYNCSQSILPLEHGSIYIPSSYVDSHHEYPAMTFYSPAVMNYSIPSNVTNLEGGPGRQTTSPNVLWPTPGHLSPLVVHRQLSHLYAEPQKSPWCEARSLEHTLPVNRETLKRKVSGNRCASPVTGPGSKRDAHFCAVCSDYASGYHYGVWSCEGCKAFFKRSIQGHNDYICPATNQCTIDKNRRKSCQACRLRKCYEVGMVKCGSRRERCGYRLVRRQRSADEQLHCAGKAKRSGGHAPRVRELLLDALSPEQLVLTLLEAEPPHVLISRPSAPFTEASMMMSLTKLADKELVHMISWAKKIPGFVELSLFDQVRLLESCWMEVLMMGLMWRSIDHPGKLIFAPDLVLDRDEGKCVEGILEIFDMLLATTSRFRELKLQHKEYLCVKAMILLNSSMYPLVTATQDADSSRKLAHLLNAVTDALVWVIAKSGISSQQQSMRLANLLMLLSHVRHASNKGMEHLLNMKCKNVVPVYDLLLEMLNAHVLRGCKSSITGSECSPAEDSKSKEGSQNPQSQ
In short: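 ER-beta-UAS-bla HEK293T cells in 2% charcoal-stripped FBS medium treated with compound plus 1nM final 17-beta-estradiol for 16 hr at 37C. Beta-lactamase reporter read by FRET substrate fluorescence after 2 hours at room temperature.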

[16] = target: Androgen receptor (Homo sapiens) (UniProt P10275); experiment: qHTS assay to identify small molecule antagonists of the androgen receptor (AR) signaling pathway using the MDA cell line in the presence of 0.5 nM R1881 (AID 1259243); also: nearly all actives have a fitted effect of over 50% in size
Sequence of Androgen receptor (Homo sapiens) (P10275 whole entry, looked up): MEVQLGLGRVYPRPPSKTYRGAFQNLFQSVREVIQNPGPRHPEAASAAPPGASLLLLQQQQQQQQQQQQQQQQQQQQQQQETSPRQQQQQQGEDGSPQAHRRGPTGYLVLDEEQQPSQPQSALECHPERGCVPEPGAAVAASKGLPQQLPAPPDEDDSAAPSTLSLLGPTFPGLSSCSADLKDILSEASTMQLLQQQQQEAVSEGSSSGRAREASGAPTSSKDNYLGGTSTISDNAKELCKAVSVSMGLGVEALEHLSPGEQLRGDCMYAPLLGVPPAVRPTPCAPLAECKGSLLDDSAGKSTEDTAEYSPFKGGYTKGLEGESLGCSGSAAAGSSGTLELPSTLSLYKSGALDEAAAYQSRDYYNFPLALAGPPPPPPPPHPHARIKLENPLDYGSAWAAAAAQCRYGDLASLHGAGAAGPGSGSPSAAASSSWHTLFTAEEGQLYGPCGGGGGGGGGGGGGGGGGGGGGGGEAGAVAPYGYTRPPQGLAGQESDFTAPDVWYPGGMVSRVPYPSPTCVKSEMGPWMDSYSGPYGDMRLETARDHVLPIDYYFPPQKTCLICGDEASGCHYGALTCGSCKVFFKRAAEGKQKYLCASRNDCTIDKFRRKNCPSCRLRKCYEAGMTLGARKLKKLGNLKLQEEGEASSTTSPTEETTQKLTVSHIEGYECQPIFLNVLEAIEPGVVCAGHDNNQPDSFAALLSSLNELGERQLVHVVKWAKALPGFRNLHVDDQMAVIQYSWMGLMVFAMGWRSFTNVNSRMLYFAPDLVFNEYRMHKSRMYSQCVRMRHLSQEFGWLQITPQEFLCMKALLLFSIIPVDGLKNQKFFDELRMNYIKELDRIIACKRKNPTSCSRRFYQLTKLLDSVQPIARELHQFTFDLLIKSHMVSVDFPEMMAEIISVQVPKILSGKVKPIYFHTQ
In short: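 MDA-kb2 cells (MMTV-luciferase, responsive to AR and GR) at 3,000/well, rested 5 h at 37C, 0% CO2, then given compounds plus 0.5 nM R1881 (final) for 16 hr. Luciferase read with ONE-Glo after 30 min at room temperature.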

[17] = target: Estrogen receptor (Homo sapiens) (UniProt P03372); experiment: qHTS assay to identify small molecule antagonists of the estrogen receptor alpha (ER-alpha) signaling pathway using the BG1 cell line in the presence of 0.1 nM 17-beta-estradiol (AID 1259244); also: nearly all actives have a fitted effect of over 50% in size; also: potency is read from the fitted curve at half-maximal effect
Sequence of Estrogen receptor (Homo sapiens) (P03372 whole entry, looked up): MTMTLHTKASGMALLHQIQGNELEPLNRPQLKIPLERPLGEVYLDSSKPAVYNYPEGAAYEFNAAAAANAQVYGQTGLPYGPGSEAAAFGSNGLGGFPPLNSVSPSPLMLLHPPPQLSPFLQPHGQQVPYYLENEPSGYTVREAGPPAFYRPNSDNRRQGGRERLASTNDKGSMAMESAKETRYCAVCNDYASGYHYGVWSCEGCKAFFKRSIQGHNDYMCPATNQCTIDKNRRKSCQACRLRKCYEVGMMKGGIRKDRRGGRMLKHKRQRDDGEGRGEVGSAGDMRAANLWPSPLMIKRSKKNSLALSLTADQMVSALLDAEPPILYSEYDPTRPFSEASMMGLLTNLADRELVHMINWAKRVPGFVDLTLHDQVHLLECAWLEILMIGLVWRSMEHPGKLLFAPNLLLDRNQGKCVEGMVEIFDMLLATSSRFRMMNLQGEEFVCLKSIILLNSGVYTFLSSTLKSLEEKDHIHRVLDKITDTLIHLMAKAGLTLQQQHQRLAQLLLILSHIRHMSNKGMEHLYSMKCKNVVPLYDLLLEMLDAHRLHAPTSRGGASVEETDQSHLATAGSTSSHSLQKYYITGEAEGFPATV
In short: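 VM7Luc4E2 cells (endogenous full-length ER-alpha, 4×ERE-luciferase), kept 5 days in phenol red-free, charcoal-stripped FBS medium; 4,000 cells/well. Compounds added with 0.1 nM (final) 17beta-estradiol, 22 hr at 37C; luminescence read with ONE-Glo after 30 min.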

[18] = qHTS assay to identify small molecule agonists of the sonic hedgehog signaling (Shh) pathway - cell viability counter screen (AID 1259366); also: nearly all actives have a fitted effect of over 50% in size; also: potency is read from the fitted curve at half-maximal effect
In short: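 After a 4hr attachment at 37C, NIH/3T3 cells bearing an integrated Gli1-driven luciferase reporter were dosed with compounds. Treatment lasted 24hr, with the final hour including CellTiter-Fluor for a fluorescence viability measurement.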

[19] = qHTS assay to identify small molecule antagonists of the sonic hedgehog signaling (Shh) pathway (AID 1259369; calls by dose curve; also: nearly all actives have a fitted effect of over 45% in size; also: potency is read from the fitted curve at half-maximal effect)
In short: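 NIH/3T3-derived Gli1-Luc reporter cells plated 4 h, dosed with compound, then stimulated with conditioned medium for 24 h at 37 C. Firefly luciferase luminescence read after 30 min with detection reagent at room temperature.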

[20] = target: Estrogen receptor beta (Homo sapiens) (UniProt Q92731); experiment: qHTS assay to identify small molecule agonists of the estrogen receptor beta (ER-beta) signaling pathway (AID 1259377; active = well fitted activation curve with a large enough effect in the signal ratio in the repeat runs, not every such curve was filed as active; the % refers to the signal ratio)
In short: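 In HEK293T cells bearing a UAS-beta-lactamase reporter under ER-beta control, DMSO-delivered compounds were incubated for 16 hr at 37C. Activity was detected as fluorescence 2 hours after LiveBLAzer B/G FRET substrate addition.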

| Compound | Potency [1] | Potency [2] | Potency [3] | Potency [4] | Potency [5] | Potency [6] | Potency [7] | Potency [8] | Potency [9] | Potency [10] | Potency [11] | Potency [12] | Potency [13] | Potency [14] | Potency [15] | Potency [16] | Potency [17] | Potency [18] | Potency [19] | outcome [20] |
| --- | --- | --- | --- | --- | --- | --- | --- | --- | --- | --- | --- | --- | --- | --- | --- | --- | --- | --- | --- | --- |
| COc1cc([C@@H]2c3cc4c(cc3[C@@H](O[C@@H]3O[C@@H]5CO[C@@H](C)O[C@H]5[C@H](O)[C@H]3O)[C@H]3COC(=O)[C@H]23)OCO4)cc(OC)c1O | inactive | inactive | 1.08 µM (active) | inactive | inactive | inactive | inactive | inactive | inactive | inactive | inactive | inactive | 60.4 µM (active) | inactive | inactive |  |  |  |  |  |
| CCCCCCCCc1ccc(Nc2ccc(CCCCCCCC)cc2)cc1 | inactive | inactive | inactive | inactive |  | inactive | inactive | inactive | inactive |  | inactive | inactive | inactive | inactive | inactive | inactive | inactive | inactive | inactive | inactive |
| O=c1cc[nH]cc1 | inactive | inactive | inactive | inactive |  | inactive | inactive | inactive | inactive |  | inactive | inactive | inactive | inactive | inactive | inactive | inactive | inactive | inactive | inactive |
| Clc1ccc2c(Cl)ccnc2c1 | inactive | inactive | inactive | inactive |  | inactive | inactive | inactive | inactive |  | inactive | inactive | inactive | inactive | inactive | inactive | inactive | inactive | inactive |  |
| CCC(=O)OC/C=C(\C)CCC=C(C)C | inactive | inactive | inactive | inactive |  | inactive | inactive | inactive | inactive |  |  | inactive | inactive | inactive |  | inactive | inactive | inactive | inactive |  |
| Cc1ccc2nc(-c3ccc(N)cc3)sc2c1S(=O)(=O)O | inactive | inactive | inactive | inactive |  | inactive | inactive | inactive | inactive |  | 3.8 µM (active) | inactive | inactive | 1.9 µM (active) |  | inactive | inactive | inactive | inactive |  |
| CC1(C)[C@H]2CC[C@]1(C)C(=O)C2 | inactive | inactive | inactive | inactive | inactive | inactive | inactive | inactive | inactive |  |  | inactive | inactive | inactive | inactive |  | inactive |  |  |  |
| CCOC(=O)[C@H](C)O | inactive | inactive | inactive | inactive | inactive | inactive | inactive | inactive | inactive |  | inactive | inactive | inactive | inactive | inactive |  | inactive | inactive |  |  |
| C/C=C/C(=O)C1=C(C)C=CCC1(C)C | inactive | inactive | inactive | inactive |  | inactive | inactive | inactive | inactive |  |  | inactive | inactive | inactive |  | inactive | inactive | inactive | inactive |  |
| Oc1ccc(C2(c3ccc(O)c(C4CCCCC4)c3)CCCCC2)cc1C1CCCCC1 | inactive | 38.9 µM (active) | 38.9 µM (active) | 43.6 µM (active) | inactive | inactive |  |  | 43.3 µM (active) |  | inactive | inactive | 21.7 µM (active) | inactive |  |  | 43.3 µM (active) | 19.3 µM (active) | 12.2 µM (active) |  |
| COC(=O)c1ccc([N+](=O)[O-])cc1 | inactive | inactive | inactive | inactive |  | inactive | inactive | inactive | inactive |  | inactive | inactive | inactive | inactive |  | inactive |  | inactive | inactive |  |
| CCC1(C)C(=O)N(Cl)C(=O)N1Cl (stereo not given) | inactive | inactive | inactive | inactive |  | inactive | inactive | inactive | inactive |  | inactive | inactive | inactive | inactive | inactive | inactive | inactive | inactive | inactive |  |
| CCCCCCCC/C=C\CCCCCCCC(=O)N(CCO)CCO | inactive | inactive | 43.5 µM (active) | 43.5 µM (active) |  | inactive | inactive | inactive | inactive |  | inactive | inactive | inactive | inactive |  |  | 30.5 µM (active) | inactive | 15.3 µM (active) |  |
| CCN(CC)c1ccc(N=Nc2ccccc2)cc1 | inactive | inactive | 49 µM (active) | 43.6 µM (active) | inactive | inactive | inactive |  |  |  | 27.3 µM (active) | inactive | 34.4 µM (active) |  | inactive | inactive | inactive | 30.6 µM (active) |  | inactive |
